Assay outcomes from PubChem BioAssay.
Shown are actives, neighbours in structure and some others; about 4.7% of the full set was active somewhere.
D1 agonist = Allosteric Agonists of the Human D1 Dopamine Receptor: qHTS; activation, % at 2 µM; HEK293 T-REx D1 cells, calcium flux, agonist mode; AID 504660, 2011; 360,000 tested, 1% active; D(1A) dopamine receptor (Homo sapiens), P21728; further: 0% is about no effect
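Tetracycline-induced HEK293 TREx D1 cells, force-coupled to calcium signalling, were dye-loaded with a no-wash calcium kit. Compound was pin-added after a 10 s baseline. Fluorescence was read kinetically at 1 cycle/s for 180 s, with calcium rises flagged as agonism.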
TRHR enhancer = qHTS for Small Molecule Agonists and Allosteric Enhancers of Human TRH Receptor: Primary Screen for Enhancers; TRHR cells, fluo-8 calcium fluorescence, EC20 TRH enhancement; 360,000 tested, 0.66% active; Thyrotropin-releasing hormone receptor (Homo sapiens), P34981; enhancement, % at 2 µM; in the data active means enhancement above about 30%; further: 0% is about no effect
Target sequence (P34981 whole entry, looked up): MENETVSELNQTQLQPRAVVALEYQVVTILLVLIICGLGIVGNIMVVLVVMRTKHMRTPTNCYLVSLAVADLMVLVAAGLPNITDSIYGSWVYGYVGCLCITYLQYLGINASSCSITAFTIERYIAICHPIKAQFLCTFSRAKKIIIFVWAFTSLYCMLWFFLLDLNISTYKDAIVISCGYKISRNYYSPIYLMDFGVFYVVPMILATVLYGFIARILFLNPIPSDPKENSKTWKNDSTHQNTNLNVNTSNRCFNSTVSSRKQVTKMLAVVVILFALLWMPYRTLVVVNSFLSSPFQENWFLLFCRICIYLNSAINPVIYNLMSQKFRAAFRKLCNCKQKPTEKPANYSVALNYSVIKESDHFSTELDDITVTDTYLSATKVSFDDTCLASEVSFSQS
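TRHR-expressing cells loaded with fluo-8 calcium dye were read kinetically (ex 480/em 530) during compound addition, then stimulated with an EC20 of TRH (10 nM final). Enhancement of the Gq-mediated intracellular calcium response was scored.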
D1 antag = Antagonist of Human D 1 Dopamine Receptor: qHTS. HEK293 TREx D1 cells, calcium flux, dopamine EC80; active compounds read low. activity change, negative = inhibition, % at 10 µM. 360,000 tested, 3.2% active. AID 504652, 2011; in the data active means activity change below about -30%; further: on the % scale 0 is the no-effect control and ±100 the full control effect
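Allosteric or orthosteric antagonism assessed as attenuation of the calcium response to EC80 dopamine, added 180 s after compound, in induced HEK293 Trex D1 cells loaded with no-wash calcium dye.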
TRHR agonist = qHTS for Small Molecule Agonists and Allosteric Enhancers of Human TRH Receptor: Primary Screen for Agonists | activation, % at 2 µM | Thyrotropin-releasing hormone receptor (Homo sapiens), P34981 | 360,000 tested, 0.18% active | TRHR cells, calcium flux fluo-8, FDSS agonist mode; further: 0% is about no effect
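TRHR-expressing cells loaded with fluo-8 calcium dye; 23 nL library compound pin-transferred, kinetic FDSS fluorescence (Ex 480/Em 530) recorded about 180 s for agonist-induced calcium release, before a 10 nM TRH EC20 addition for potentiator mode.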
D1 potentiator = Potentiators of Human D1 Dopamine Receptor: qHTS. D(1A) dopamine receptor (Homo sapiens), P21728. potentiation, % at 10 µM. 360,000 tested, 0.036% active. AID 504651, 2011. HEK293 TREx D1 cells, calcium flux, dopamine EC20 potentiation; in the data active means potentiation above about 30%; further: 0% is about no effect
* marks the source's active call; other numbers are inactive results. Unless noted, no stated cut-off is given here; in the data, active means activation above about 30%; inactive means the rest.

`COCCC(=O)N1CCC(Oc2ccc(C(=O)NCCC3=CCCCC3)cc2)CC1` gave D1 agonist 1.6, TRHR enhancer -3.4, D1 antag 0.9, TRHR agonist 0.0 and D1 potentiator -1.1.
Screening O=C(NCCc1ccccc1)c1nc(-c2cccs2)no1 returned D1 agonist 0.8, TRHR enhancer -3.8, D1 antag -35.9*, TRHR agonist -0.6 and D1 potentiator -2.3.
COc1cccc(NC(=O)Cc2cccs2)c1 was read as D1 agonist 4.1, TRHR enhancer -2.9, D1 antag -14.4, TRHR agonist 0.2 and D1 potentiator -3.5.
CN(c1ccc(C(=O)Nc2cccnc2)cc1)S(=O)(=O)c1ccc(Cl)cc1 was read as D1 agonist 14.8, TRHR enhancer -1.4, D1 antag -40.7*, TRHR agonist -0.5 and D1 potentiator -1.6.
Cc1cc(=O)oc2cc(OCC(=O)Nc3ccc4[nH]c(=O)[nH]c4c3)ccc12 was read as D1 agonist 1.1, TRHR enhancer -0.8, D1 antag 8.2, TRHR agonist 0.3 and D1 potentiator -4.6.
COc1ccc(NC(=O)CN(C)C(=O)CCNS(=O)(=O)c2ccc(Br)cc2)cc1 was read as D1 agonist 1.0, TRHR enhancer 10.3, D1 antag -28.2, TRHR agonist 0.5 and D1 potentiator -8.2.
`CCCn1c(SCC(=O)NNC(=O)c2ccc(OC)cc2)nnc1C(C)C` gave D1 agonist 3.4, TRHR enhancer -13.4, D1 antag 12.9, TRHR agonist 0.3 and D1 potentiator -4.0.
O=C(c1ccccc1NS(=O)(=O)c1ccc(Br)cc1)N1CCOCC1 was read as D1 agonist 3.9, TRHR enhancer -1.7, D1 antag -33.0*, TRHR agonist 0.5 and D1 potentiator -3.8.
`FC(F)Sc1ccc(NC(=S)NC2CCCC2)cc1` gave D1 agonist 29.7, TRHR enhancer -3.2, D1 antag -34.2*, TRHR agonist 0.8 and D1 potentiator -3.5.
COc1cccc(CNC(=O)Cn2cc3c(n2)-c2c(oc(C(=O)N4CCOCC4)c2C)CC3)c1 was read as D1 agonist 2.9, TRHR enhancer 3.8, D1 antag -29.2, TRHR agonist 0.0 and D1 potentiator 3.5.
Screening Cc1nc(C)c(-c2csc(N)n2)s1 returned D1 agonist 2.8, TRHR enhancer 2.4, D1 antag -31.0*, TRHR agonist 0.6 and D1 potentiator -7.3.
Screening CCn1nc(NC(=O)COC)c2cc3cccc(C)c3nc21 returned D1 agonist 2.5, TRHR enhancer 1.2, D1 antag -81.0*, TRHR agonist -0.8 and D1 potentiator -3.5.
`FC(F)(F)c1cccc(NC(=S)Nc2cccc(NC(=S)Nc3cccc(C(F)(F)F)c3)n2)c1` gave D1 agonist 2.1, TRHR enhancer -6.6, D1 antag -15.5, TRHR agonist -0.6 and D1 potentiator -8.8.
CCOC(=O)c1cccc(NC(=O)CSc2ncc3c(n2)-c2ccc(Cl)cc2N(Cc2ccccc2)S3(=O)=O)c1 was read as D1 agonist 7.5, TRHR enhancer 9.8, D1 antag -75.2*, TRHR agonist -0.5 and D1 potentiator -0.1.
`O=[N+]([O-])c1ccc(Oc2ccc(S(=O)(=O)Nc3ccccc3)cc2)cc1` gave D1 agonist 54.5*, TRHR enhancer -4.5, D1 antag -21.1, TRHR agonist 4.4 and D1 potentiator -8.9.
`CCN(CC(=O)NCc1ccc(F)cc1)C(=O)c1ccc(Cl)cc1` gave D1 agonist 0.8, TRHR enhancer 7.3, D1 antag 7.1, TRHR agonist -1.9 and D1 potentiator -3.4.
CCN(CC)c1ccc(N)cc1S(=O)(=O)Nc1ccccc1OC was read as D1 agonist 1.5, TRHR enhancer 5.0, D1 antag -31.5*, TRHR agonist -2.9 and D1 potentiator -16.6.
Screening COC(=O)/C=C/c1ccc(-n2cncn2)cc1 returned D1 agonist 1.5, TRHR enhancer -3.5, D1 antag -3.2, TRHR agonist 0.3 and D1 potentiator -2.9.
`COc1c(Cl)cc(Cl)cc1/C=C(\C#N)c1nc2ccccc2[nH]1` gave D1 agonist 11.8, TRHR enhancer -4.6, D1 antag -60.6*, TRHR agonist 0.1 and D1 potentiator -6.6.
`O=C1/C(=C/c2ccccc2)SC(=S)N1C1CCS(=O)(=O)C1` (stereo not drawn) gave D1 agonist 9.8, TRHR enhancer -2.3, D1 antag -46.4*, TRHR agonist -0.3 and D1 potentiator -11.4.
Screening Cc1ccc(-c2noc(C3CCCN(C(=O)c4cccc(F)c4)C3)n2)cc1 (stereo not drawn) returned D1 agonist 11.5, TRHR enhancer -2.8, D1 antag -31.1*, TRHR agonist 0.7 and D1 potentiator 0.9.
COc1ccc(C(=O)Nc2cc(C(C)=O)c(/C=C/N(C)C)oc2=O)cc1 was read as D1 agonist 40.6*, TRHR enhancer -4.8, D1 antag 20.0, TRHR agonist 22.5 and D1 potentiator -2.8.
CS(=O)(=O)/C=C/c1nc(Nc2cc(F)cc(F)c2)c2ncn(CC(F)F)c2n1 was read as D1 agonist 1.8, TRHR enhancer 1.2, D1 antag 25.8, TRHR agonist -0.8 and D1 potentiator -1.5.
Cc1cccc(/C=C2\Sc3ccc(C(=O)N4CCCCC4)cc3N(C)C2=O)c1 was read as D1 agonist 3.3, TRHR enhancer 3.3, D1 antag -38.4*, TRHR agonist 0.0 and D1 potentiator -0.1.
COC(=O)CN1C(=O)C(C)(C)c2cc(S(=O)(=O)NCc3ccc(Cl)cc3)ccc21 was read as D1 agonist 0.4, TRHR enhancer 1.4, D1 antag 10.5, TRHR agonist 0.1 and D1 potentiator 1.9.
O=C(Nc1ccon1)c1cc(-c2ccccc2)nc2ccccc12 was read as D1 agonist 0.0, TRHR enhancer -5.7, D1 antag -32.2*, TRHR agonist 1.0 and D1 potentiator -7.0.
`CCC(c1nnnn1C(C)(C)CC)N(CCN1CCOCC1)Cc1cc2cc(C)ccc2[nH]c1=O` (stereo not drawn) gave D1 agonist 1.0, TRHR enhancer 9.7, D1 antag -1.6, TRHR agonist 0.3 and D1 potentiator 9.9.
For CCCNC(=S)NC1CC2CCCC(C1)N2Cc1ccc(F)cc1 (stereo not drawn) the results were D1 agonist 7.0, TRHR enhancer 1.6, D1 antag -7.4, TRHR agonist 0.6 and D1 potentiator -3.1.
